Bioassay records from PubChem.
This is one part of a sample in which hits are shown more often than they occur.
EZH2 inh – EZH2/PRC2 methyltransferase inhibitors, primary screen, biochemical, DELFIA time-resolved fluorescence, single point; Histone-lysine N-methyltransferase EZH2 (Homo sapiens), Q15910; PRC2 H3K27 methylation, DELFIA TRF, 1 h; inhibition, % at 12.5 µM; hit rate 0.35% among 57,000; AID 651548, 2012;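 active = mean inhibition of replicates at least 50% and every single replicate also reaching 50%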;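 note: dimethyl H3K27 on biotinylated H3 21-44 peptide detected by antibody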
Target sequence (Q15910 whole entry, looked up): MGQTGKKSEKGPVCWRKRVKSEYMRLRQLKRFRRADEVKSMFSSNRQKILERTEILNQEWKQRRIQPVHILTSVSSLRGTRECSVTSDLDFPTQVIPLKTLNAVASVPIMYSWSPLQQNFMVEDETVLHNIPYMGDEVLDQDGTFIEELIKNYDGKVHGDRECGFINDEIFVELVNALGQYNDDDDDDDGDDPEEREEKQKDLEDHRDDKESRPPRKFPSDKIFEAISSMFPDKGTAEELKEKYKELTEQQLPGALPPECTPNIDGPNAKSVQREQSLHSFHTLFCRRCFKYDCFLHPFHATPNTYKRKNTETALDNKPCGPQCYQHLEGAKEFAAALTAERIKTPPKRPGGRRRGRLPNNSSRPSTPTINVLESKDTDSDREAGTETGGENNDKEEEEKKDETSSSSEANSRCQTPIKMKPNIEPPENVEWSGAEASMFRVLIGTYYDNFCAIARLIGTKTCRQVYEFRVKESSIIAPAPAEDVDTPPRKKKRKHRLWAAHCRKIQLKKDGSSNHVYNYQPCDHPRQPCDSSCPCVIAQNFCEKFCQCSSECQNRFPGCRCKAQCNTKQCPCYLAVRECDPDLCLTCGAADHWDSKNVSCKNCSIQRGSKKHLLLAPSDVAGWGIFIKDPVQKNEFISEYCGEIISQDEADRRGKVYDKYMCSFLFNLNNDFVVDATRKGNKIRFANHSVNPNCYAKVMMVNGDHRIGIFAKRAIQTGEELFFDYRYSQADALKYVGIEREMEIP
Numbers stand for hits.

`Nc1cc(Nc2ccc(S(N)(=O)=O)cc2)ncn1` gave EZH2 inh inactive.
Screening Cc1ccc(NC(=O)CSc2nc3ccccc3s2)cc1Cl returned EZH2 inh inactive.
Screening O=C(CSc1nc2ccccc2s1)Nc1ccc(Cl)cc1 returned EZH2 inh inactive.
Screening COc1ccc(CCNC(=S)N2CCN(C(=O)c3ccco3)CC2)cc1OC returned EZH2 inh inactive.
Screening C[C@@H]1CN([C@H](C)CO)S(=O)(=O)c2ccc(C#CC3CC3)cc2O[C@H]1CN(C)Cc1cccc(F)c1 returned EZH2 inh inactive.
`Cc1n[nH]c(C)c1Sc1nccc(-c2cccnc2)n1` gave EZH2 inh inactive.
For CC(=O)c1cccc(NC(=O)CN(C)S(=O)(=O)c2ccc(F)cc2)c1 the results were EZH2 inh inactive.
C[C@H](CO)N1C[C@H](C)[C@H](CN(C)Cc2cccc(F)c2)Oc2cc(-c3ccccc3)ccc2S1(=O)=O was read as EZH2 inh inactive.
For Cc1ccc([N+](=O)[O-])cc1NC(=O)C1CCCN(S(=O)(=O)c2ccc(F)cc2)C1 (centres undefined) the results were EZH2 inh inactive.
For CCCCOC(=O)c1ccc(N)cc1 the results were EZH2 inh inactive.
Screening Cc1nnc(SCC(=O)Nc2ccc(Cl)c(C)c2)s1 returned EZH2 inh inactive.
`CCCCCCCCc1ccc(-c2ccc(C(=O)O)cc2)cc1` gave EZH2 inh 72.
Screening Cc1ccccc1N(CC(=O)Nc1cccc(Cl)c1Cl)S(C)(=O)=O returned EZH2 inh inactive.
CC(=O)c1cccc(NC(=O)CN2C(=O)c3ccccc3S2(=O)=O)c1 was read as EZH2 inh inactive.
`Cc1ccc(F)cc1S(=O)(=O)N[C@@H]1CCN(Cc2ccc(CC(C)C)cc2)C1` gave EZH2 inh inactive.
CCCCCCCC/C=C/CCCCCCCC(=O)NCCO was read as EZH2 inh inactive.
For C[C@H](CO)N1C[C@H](C)[C@H](CN(C)Cc2cccc(F)c2)Oc2cc(C#CC3CC3)ccc2S1(=O)=O the results were EZH2 inh 84.
For Cc1nc(-c2ccccc2)sc1C(=O)C1C(=O)C(=O)N(CCN(C)C)C1c1ccccc1 (centres undefined) the results were EZH2 inh inactive.
CC(C)c1ccc(S(=O)(=O)NCc2cccnc2)cc1 was read as EZH2 inh inactive.
`C[C@H](CO)N1C[C@H](C)[C@@H](CN(C)Cc2ccc(-c3ccccc3)cc2)Oc2ccc(NS(=O)(=O)c3cccs3)cc2C1=O` gave EZH2 inh inactive.
For CCCCCCN(CCCCCC)C(=O)Cc1c(-c2ccc(F)cc2)[nH]c2ccccc12 the results were EZH2 inh inactive.
For O=C(CC1NC2CCCCC2NC1=O)Nc1ccc(Cl)c(Cl)c1 (centres undefined) the results were EZH2 inh inactive.
`C[C@H](CO)N1C[C@H](C)[C@H](CN(C)Cc2ccc(-c3ccccc3)cc2)Oc2ccc(NS(=O)(=O)c3cccs3)cc2C1=O` gave EZH2 inh inactive.
`Nc1cc(N)nc(SCC(=O)Nc2cccc(Cl)c2Cl)n1` gave EZH2 inh inactive.
For Cc1ccc(-n2nnnc2SCC(=O)Nc2ccc(N3CCOCC3)c(Cl)c2)cc1C the results were EZH2 inh inactive.
`O=C(CCCCCCC(=O)Nc1ccccc1O)N/N=C/c1nccs1` gave EZH2 inh inactive.
`CC(C)(C)C1CCc2c(sc(NC(=O)COc3ccc(Cl)cc3)c2C(N)=O)C1` (centres undefined) gave EZH2 inh inactive.
`N#Cc1ccccc1OCCCCSc1ncccn1` gave EZH2 inh inactive.
Screening O=C(COc1ccccc1)Nc1scc2c1c(=O)oc1ccccc12 returned EZH2 inh inactive.
C[C@@H]1CN([C@H](C)CO)C(=O)c2cc(NS(=O)(=O)c3cccs3)ccc2O[C@@H]1CN(C)Cc1ccc(-c2ccccc2)cc1 was read as EZH2 inh 54.
`C[C@H]1CN([C@@H](C)CO)S(=O)(=O)c2ccc(-c3ccccc3)cc2O[C@H]1CN(C)Cc1cccc(F)c1` gave EZH2 inh inactive.
Screening C[C@H](CO)N1C[C@H](C)[C@H](CN(C)Cc2ccccc2)Oc2cc(C#CC3CC3)ccc2S1(=O)=O returned EZH2 inh inactive.
For O=C(N/N=C/c1ccccc1Cl)c1ccccn1 the results were EZH2 inh inactive.
Screening Cc1ccc(NC(=O)CSc2nc3ccccc3s2)cc1C returned EZH2 inh 55.
Screening C[C@@H]1CN([C@H](C)CO)S(=O)(=O)c2ccc(-c3ccccc3)cc2O[C@H]1CN(C)Cc1cccc(F)c1 returned EZH2 inh 55.
O=S(=O)(Nc1ncccn1)c1ccc(NC(=S)Nc2ccc3c(c2)CCC3)cc1 was read as EZH2 inh inactive.
Screening c1cnc(SCCCCOc2ccc3c(c2)CCC3)nc1 returned EZH2 inh 54.
Screening CCCCC/C=C\C/C=C\C/C=C\C/C=C\CCCCCC(=O)O returned EZH2 inh inactive.
CCCCCCCC/C=C/CCCCCCCC(=O)NCCc1ccc(O)c(O)c1 was read as EZH2 inh 68.
